Shown are actives, neighbours in structure and some others; about 3.3% of the full set was active somewhere.
USP2a block = inhibitors of human ubiquitin-specific protease USP2a; Potency, µM (series often up to 38.3 µM), for the others: at the highest dose activity change, negative = inhibition, usual class: inhibitors; USP2 core, Ub-CHOP2 coupled fluorogenic reporter, 485/531; 0.01% of 330,000 active;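 further: potency means the concentration at half of the fitted maximal effect; plate controls were DMSO wells for no effect and full inhibition by NEM control for full effect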
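Cell-free coupled assay: 10nM USP2 core preincubated 30min RT with compound in Tris-HCl pH 8.0/CaCl2/CHAPS buffer, then 25nM Ub-CHOP2 and 25nM reporter substrate; fluorescence (Ex 485/Em 531) read after 60min RT, normalized to NEM inhibition, concentration-response curves fitted.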
WRN inhibitor = inhibitors of human WRN helicase; Q14191; WRN helicase unwinding, fluorescent forked duplex, kinetic; Potency, µM (highest dose often 114 µM), for inactives: top-dose activity change, negative = inhibition, actives largely listed as inhibitors; 0.46% of 360,000 active; AID 651768; further: potency means the concentration at half of the fitted maximal effect; nearly all actives have a fitted effect of over 55% in size
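Fluorescence dequenching readout, ex 525 nm/em 598 nm, kinetic mode: forked duplex DNA (100 nM final) with adjacent fluorophore and quencher unwound by WRN (20 nM final) with 2 mM ATP. Compound preincubation 15 min, room temperature.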
PLK1 PBD inh = inhibitors of human PLK1 polo-box domain binding | P53350 | AID 720504 | 2.8% of 360,000 active | Plk1 PBD binding of FITC phosphopeptide, fluorescence polarization | Potency, µM, without a hit: max response, negative = inhibition, usual class: inhibitors; further: potency means the concentration at half of the fitted maximal effect; series mostly up to about 57 µM; nearly all actives have a fitted effect of over 65% in size
Target sequence (P53350 whole entry, looked up, the tested form may be a part): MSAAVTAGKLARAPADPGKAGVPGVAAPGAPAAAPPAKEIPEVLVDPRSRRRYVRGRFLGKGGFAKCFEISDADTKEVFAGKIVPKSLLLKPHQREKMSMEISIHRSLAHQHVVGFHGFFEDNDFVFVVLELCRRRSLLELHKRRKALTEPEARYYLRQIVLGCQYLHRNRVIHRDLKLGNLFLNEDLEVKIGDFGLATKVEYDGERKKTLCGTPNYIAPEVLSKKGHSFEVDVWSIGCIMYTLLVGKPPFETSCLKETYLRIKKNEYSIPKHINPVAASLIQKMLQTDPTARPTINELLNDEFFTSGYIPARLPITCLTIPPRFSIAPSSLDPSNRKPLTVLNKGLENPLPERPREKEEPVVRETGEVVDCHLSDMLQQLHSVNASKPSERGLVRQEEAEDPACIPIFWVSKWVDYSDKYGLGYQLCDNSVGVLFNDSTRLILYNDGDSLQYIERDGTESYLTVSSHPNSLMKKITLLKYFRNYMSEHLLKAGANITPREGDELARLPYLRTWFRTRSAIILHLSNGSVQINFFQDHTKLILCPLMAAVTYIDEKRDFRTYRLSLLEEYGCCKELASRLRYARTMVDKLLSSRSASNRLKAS
PI5P4Ka inh = inhibitors of human PI5P4K alpha. PI5P4Kalpha enzyme, ADP-Glo luminescence, 60 min; stronger effect = lower value. max response, %. 1.2% of 330,000 active. AID 652105; active means max response of -50% or lower; inconclusive means between -30% and -50%; inactive means -30% or higher; further: value at the top dose of about 77 µM
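Controls without substrate or without enzyme flank wells where PI5P4Kalpha converts substrate using 5 microM ATP (final). Incubation lasts 60 minutes at room temperature; ADP formed is read by ADP-Glo luminescence.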
USP1 inh = blocks the human USP1/UAF1 deubiquitinase complex | 0.23% of 390,000 active | recombinant USP1/UAF1, Ub-Rhodamine cleavage fluorescence | Potency, µM (titrated, usually from 57.1 µM), for the others: at the highest dose activity change, negative = inhibition, actives largely listed as inhibitors; further: potency means the concentration at half of the fitted maximal effect; nearly all actives have a fitted effect of over 60% in size
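Step one: compound is pinned into 1nM USP1/UAF1 in HEPES pH 7.8 buffer with TCEP. Step two: 15 min room-temperature incubation. Step three: Ub-Rho (150nM final) starts cleavage, tracked by fluorescence over six one-minute reads.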
* hit, by the source's call; [ ] = another dose, or the depositor's remark. Unless noted, the call rests on the fitted dose curve; in most records, active means well fitted curve in the direction sought with a large enough effect; inconclusive means small, poorly fitted or top-dose-only effect, or another doubt; inactive means no such curve, though single readings can be large; an effect the other way counts as inactive or inconclusive. Unless noted, on the % scale 0 is the no-effect control and ±100 the full control effect.

How did O=C(COc1ccccc1)N1CCN(CCN2C(=O)c3cccc4cccc(c34)C2=O)CC1 do in these assays?
USP2a block: 0%; WRN inhibitor: 1%[57.1 µM]; PLK1 PBD inh: 17µM*; PI5P4Ka inh: 13; USP1 inh: -8%

What do the screens show for `C[N+]1(C)[C@@H]2CC[C@H]1CC(OC(=O)[C@@H](CO)c1ccccc1)C2` (some centres not stated)?
USP2a block: 6%; WRN inhibitor: -11%; PLK1 PBD inh: -28%; PI5P4Ka inh: -58*; USP1 inh: -15%

How did COc1cc2c(cc1/C=C/[N+](=O)[O-])OCO2 do in these assays?
USP2a block: 3%; WRN inhibitor: -12%; PLK1 PBD inh: inconclusive; PI5P4Ka inh: -10; USP1 inh: -22%

Results for COC(=O)C1=C(c2ccccc2)C[C@@H]2CC[C@H]1N2C(=O)N1CCC(C)CC1 ?
WRN inhibitor: 10%; PLK1 PBD inh: 2%; PI5P4Ka inh: 0; USP1 inh: -33%

What do the screens show for `CCOC(=O)C1CCN(/C=C2/C(=O)NC(=O)N(Cc3ccco3)C2=O)CC1`?
USP2a block: -2%; WRN inhibitor: inconclusive; PLK1 PBD inh: inconclusive; PI5P4Ka inh: -73*; USP1 inh: -20%

What do the screens show for `CC1[C@H]2Cc3ccc(O)cc3[C@]1(C)CCN2C` (some centres not stated)?
WRN inhibitor: 0%; PLK1 PBD inh: -10%; PI5P4Ka inh: 8; USP1 inh: -13%

What do the screens show for `O=C(NCc1ccco1)c1ccc(Cn2c(=O)c3ccccc3n(Cc3cccc(F)c3)c2=O)cc1`?
USP2a block: 7%; WRN inhibitor: -4%; PLK1 PBD inh: 15µM*; PI5P4Ka inh: -13; USP1 inh: -15%

Results for CCN(CC)S(=O)(=O)N1CCC(C(=O)N2CCC3(CC2)OCCO3)CC1 ?
USP2a block: 1%; WRN inhibitor: 8%; PLK1 PBD inh: -14%; PI5P4Ka inh: -3; USP1 inh: 4%

Results for O=C(NC(C(Cl)Cl)N1CCOCC1)c1ccccc1 (configuration not stated) ?
USP2a block: 0%; WRN inhibitor: -2%; PLK1 PBD inh: -13%; PI5P4Ka inh: -8; USP1 inh: -11%

How did COc1ccc(C(c2nnnn2-c2ccc3c(c2)OCCO3)N2CCC3(CC2)C(=O)NCN3c2ccccc2)cc1 (configuration not stated) do in these assays?
WRN inhibitor: 4%; PLK1 PBD inh: -2%; PI5P4Ka inh: 0

How did Cc1ccc(-n2c(C)cc(/C=C3/C(=O)NC(=O)N(Cc4ccco4)C3=O)c2C)cc1 do in these assays?
USP2a block: 2%; WRN inhibitor: -13%[11.6 µM]; PLK1 PBD inh: inconclusive; PI5P4Ka inh: -13; USP1 inh: inconclusive

How did O=C(COc1cc(Cl)ccc1Cl)Nc1ccc(Cl)cc1C(=O)c1ccccc1 do in these assays?
USP1 inh: 2%

Results for COc1cccc(C(c2nnnn2C(C)(C)C)N2CCC3(CC2)C(=O)NCN3c2ccccc2)c1OC (configuration not stated) ?
WRN inhibitor: 0%; PLK1 PBD inh: 2%; PI5P4Ka inh: -3

What do the screens show for `CCCCN1CCC(O)(c2ccccc2)C(C(=O)c2ccccc2)C1` (configuration not stated)?
USP2a block: -1%; WRN inhibitor: -17%; PLK1 PBD inh: inconclusive; PI5P4Ka inh: -8; USP1 inh: 0%

How did Cc1ccc(-c2csc(NC(CO)c3nc4ccccc4n3CCOCCO)n2)cc1 (configuration not stated) do in these assays?
WRN inhibitor: 2%; PLK1 PBD inh: 21µM*; PI5P4Ka inh: 0; USP1 inh: -11%

What do the screens show for `N#Cc1c(/N=C/c2c(O)n(Cc3ccco3)c(=O)[nH]c2=O)sc2c1CCCC2`?
USP2a block: 3%; WRN inhibitor: 56µM*; PLK1 PBD inh: 24µM*; USP1 inh: -24%

Results for CN1C(=O)C(=Cc2coc3ccccc3c2=O)C(=O)N(C)C1=O ?
USP2a block: 9%; WRN inhibitor: -14%; PLK1 PBD inh: 19µM*; PI5P4Ka inh: -73*; USP1 inh: -19%

What do the screens show for `C[C@H]1CN([C@@H](C)CO)C(=O)c2cc(-c3cccnc3)cnc2O[C@H]1CN(C)Cc1ccc(Oc2ccccc2)cc1`?
WRN inhibitor: -3%; PLK1 PBD inh: -5%; PI5P4Ka inh: 1; USP1 inh: inconclusive

Results for COC(=O)c1ccccc1N=Cc1c(O)[nH]c(=O)[nH]c1=O ?
USP2a block: 3%; WRN inhibitor: 7%; PLK1 PBD inh: -9%; PI5P4Ka inh: 3; USP1 inh: -17%

How did COc1ccc(NC(=O)c2cn(CCC#N)nc2-c2ccc(OC)c(OC)c2)cc1 do in these assays?
USP2a block: 2%; WRN inhibitor: 4%; PLK1 PBD inh: 2%; PI5P4Ka inh: 9; USP1 inh: -22%

How did COc1ccc(OC)c(N2C(=O)/C(=C/c3ccco3)C(=O)NC2=S)c1 do in these assays?
USP2a block: inconclusive; WRN inhibitor: 3.2µM*; PLK1 PBD inh: 2.4µM*; PI5P4Ka inh: -86*; USP1 inh: 16µM*

What do the screens show for `CCOC(=O)[C@]12Cc3cc(Cl)ccc3[C@H]1N(C)C(=O)c1cc(OC)ccc12`?
WRN inhibitor: 1%; PLK1 PBD inh: 11µM*; PI5P4Ka inh: 0

How did O=C(COC(=O)Cc1ccccc1)NCCNC(=O)COC(=O)Cc1ccccc1 do in these assays?
USP2a block: 2%; WRN inhibitor: 8%; PLK1 PBD inh: -3%; PI5P4Ka inh: 5; USP1 inh: -14%

Results for O=C1NC(=O)N(c2ccccc2)C(=O)/C1=C/C=C/c1ccco1 ?
USP2a block: 19%; WRN inhibitor: inconclusive; PLK1 PBD inh: 2.4µM*; PI5P4Ka inh: inconclusive; USP1 inh: -12%

Results for Cc1ccc(OCC(=O)N2CCN(CCc3ccncc3)CC2)cc1C ?
USP1 inh: -9%

What do the screens show for `Cc1ccc(N2C(=O)NC(=O)/C(=C\C=C\c3ccco3)C2=O)cc1C`?
USP2a block: -1%; WRN inhibitor: 16µM*; PLK1 PBD inh: 1.5µM*; PI5P4Ka inh: inconclusive; USP1 inh: -2%

Results for O=C(Nc1ccc(F)cc1)c1c(O)c2c(n(Cc3ccccc3)c1=O)CCCC2 ?
USP2a block: 3%; WRN inhibitor: 2%; PLK1 PBD inh: 27µM*; PI5P4Ka inh: 0; USP1 inh: -5%

What do the screens show for `CCCCCn1c(NC(=O)c2ccco2)c(C(=O)OCC)c2nc3ccccc3nc21`?
USP2a block: 0%; WRN inhibitor: inconclusive; PLK1 PBD inh: inconclusive; PI5P4Ka inh: 2; USP1 inh: 7.1µM*

What do the screens show for `O=C(c1ccccc1)C(CN1CCCC1)c1ccccc1` (configuration not stated)?
USP2a block: -1%; WRN inhibitor: inconclusive; PLK1 PBD inh: -12%; PI5P4Ka inh: -10; USP1 inh: -10%

What do the screens show for `COC(=O)OCC12CCC(O1)C1(C)C(=O)OCC21` (configuration not stated)?
USP2a block: 1%; WRN inhibitor: -10%; PLK1 PBD inh: 24µM*; PI5P4Ka inh: -15; USP1 inh: -14%

What do the screens show for `COc1ccc2cc1Oc1ccc(cc1)C[C@H]1c3cc(c(OC)cc3CCN1C)Oc1c(OC)c(OC)cc3c1[C@@H](C2)N(C)CC3`?
USP2a block: 3%; WRN inhibitor: 17%; PLK1 PBD inh: -1%; PI5P4Ka inh: -9; USP1 inh: inconclusive

Results for Cn1c(=O)n(C)c2cc(CNCCc3ccccc3)ccc21 ?
USP1 inh: -4%

High-throughput results from PubChem.
